Measured values as given in PubChem BioAssay AID1578 (Sanford-Burnham Center for Chemical Genomics, 2009).
Hit rate of the full screen: of about 290,000 compounds, about 3,000 (1%) were called active. Shown is part of a subset that was picked to be rich in actives. Unmarked numbers belong to inactive results. No stated cut-off is given here; in the data, active means inhibition mostly above about 36% (no sharp cut-off); inactive means mostly below about 34%.

assay: NOD1 signaling inhibitors, primary screen, cell-based, luminescence, uHTS (AID 1578); settings: NOD1-driven NF-kB luciferase reporter cells, at 4 µM, stronger effect = higher value;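 further: HEK-293T reporter cells stimulated with the NOD1 agonist gamma-tri-DAP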

SMILES	inhibition
Cc1ccc(Nc2ccccc2N)cc1	59.7% (active)
CCCCS(=O)(=O)C1CCS(=O)(=O)C1 (stereo unspecified)	-31.7%
CCCCN=C1NN=C(c2ccc3c(c2)OCCO3)CS1	14.8%
CCOc1ccc(/C(O)=C2/C(=O)C(=O)N(c3ncccn3)C2c2ccc(Cl)cc2)cc1 (stereo unspecified)	-1%
c1ccc(OCCOCCN2CCOCC2)cc1	7.9%
N#Cc1cc(C(=O)c2ccccc2O)cn(-c2nccs2)c1=O	-9.7%
CCOC(=O)C1=C(C)N=C2c3ccccc3C(=O)C2C1c1ccc(Br)cc1 (stereo unspecified)	72.4% (active)
Cc1cc(=O)oc2cc(NC(=O)c3ccccc3OC(F)F)ccc12	-62.7%
COc1ccc2cc(CCl)c(Cl)nc2c1	70.1% (active)
C/C(CCc1ccc2c(c1)OCO2)=N\N=C1\NC(=O)CC(C(=O)Nc2ccc(Cl)cc2)S1 (stereo unspecified)	3.3%
N/C(=N\OC(=O)c1cc(Cl)ccc1Cl)c1ccccn1	9.6%
COc1ccc(C(=O)OC(COc2ccccc2)Cn2ccnc2)cc1 (stereo unspecified)	2.7%
CS(=O)(=O)N(CCC#N)Cc1ccc(C=O)o1	-32.9%
Cc1ccc(S(=O)(=O)/N=C(\CCl)N2CCOCC2)cc1	72.3% (active)
CCC(=O)N1CCN(c2nc(-c3ccc(Cl)cc3)cs2)CC1	-12.7%
COc1ccc(CNCc2cc(OC)ccc2OC)cc1	-19.6%
O=C(O)c1cc(-c2ccco2)nc2cc3ccccc3cc12	-6.3%
O=c1[nH]cnc2cc(-c3ccc(Br)cc3)sc12	-63.3%
Cc1ccc(-n2c(SCC(=O)Nc3ccc(C(=O)O)cc3)nnc2-c2ccncc2)cc1	-9.4%
O=c1cc(C(F)(F)F)[nH]c2c(OC(F)(F)F)cccc12	15.5%
CCOC(=O)c1ccc(NC(=S)NCCc2ccc(F)cc2)cc1	72.6% (active)

SMILES	inhibition
COc1ccc(-c2cnc(N)nc2-c2ccc(OCc3ccccc3)cc2O)cc1	-0.9%
CC(C)(C)c1ccc(C(=O)N2CCN(c3nc4ccccc4o3)CC2)cc1	28.1%
CC(=O)Oc1cc(OC(C)=O)c2c(=O)c(-c3ccc4c(c3)OCCCO4)c(C)oc2c1	-3%
Cc1ccc(C(=O)n2c3ccccc3c3ccccc32)cc1	7.1%
O=C(CCc1nc2ccccc2c(=O)[nH]1)Nc1ccc(F)cc1	-23.2%
Brc1ccc(OCc2cn3ccccc3n2)cc1	-41.6%
O=C(O)c1cccc(N/N=C/c2ccc(F)c(F)c2)c1	-12.4%
CNC(=O)C(=O)NCC1OCCN1S(=O)(=O)c1ccc(C)cc1 (stereo unspecified)	-22.7%
COc1ccc(CNC(=O)Cc2cn(C)c3ccccc23)c(OC)c1	-7.1%
CCCNC(=O)C/C(C)=N/NC(=O)COc1ccc(C)cc1Br	83.4% (active)
C=C(C)CN(CC)C(=O)c1ccc(OC2CCN(S(=O)(=O)N(C)C)CC2)cc1	59.3% (active)
CCc1ccccc1NC(=S)NCCSc1ccc(Cl)cc1	-3.7%
CN1C(=O)C2(C(C#N)=C(N)N(c3cc(Cl)cc(Cl)c3)C3=C2C(=O)CC(C)(C)C3)c2ccccc21 (stereo unspecified)	-0.6%
O=C(N/N=C(/CC(=O)c1cccs1)C(F)(F)F)c1ccc(O)cc1	-19.9%
CCOC(=O)C1=C(Cc2ccc(OC)cc2)C(=O)c2ccccc2C1=O	3.6%
CCCC(c1nnnn1Cc1cccs1)N1CCN(C2CCCC2)CC1 (stereo unspecified)	-49.9%
CCCCCCN1C2=NCCN2c2ccccc21	-24.5%
CC(=O)Nc1ccc(Br)c2ccccc12	-4.6%
CS(=O)(=O)N(CC(=O)Nc1cccnc1)c1ccc2c(c1)OCCO2	-12.2%
COc1cc2ncnc(NCc3ccccc3)c2cc1OC	-4.6%
CC(=O)Nc1nc(-c2ccc3c(c2)OCO3)cs1	1.1%

SMILES	inhibition
CCSc1nc(N)nc(-c2cccs2)c1C#N	-29%
c1ccc(C2=NNC(=NC3CC3)SC2)cc1	59.6%
COc1cc(=O)[nH]c(SCC(=O)Nc2ccc3ccccc3c2)n1	-28.4%
O=C(Nc1ccc(N2CCCCC2)cc1)c1ccccn1	89.3% (active)
COC(=O)COc1ccc2c(-c3ccc(OC)cc3)cc(=O)oc2c1	1.6%
Cc1ccc(C(=O)CC(=O)c2ccccc2)cc1	-42.7%
CCOC(=O)C1(CC)NC(c2ccc(OC)c(OC)c2)C2C(=O)N(c3cccc(C(C)=O)c3)C(=O)C21 (stereo unspecified)	-2.3%
Cc1onc(-c2c(F)cccc2Cl)c1C(=O)NC1=NCCS1	-2%
CC(C)c1nc2ccccc2n1CC(O)COC1CCCCC1 (stereo unspecified)	-23.2%
CNc1nc2ccccc2n1N	47%
CCc1oc2ccccc2c1C(=O)CCN1CCCCC1	39.5%
Cc1ccc(S(=O)(=O)NC(C)(C)CSc2ncccn2)cc1	-3.5%
CCC(C)[C@H](NC(=O)Nc1ccccc1F)C(=O)O (stereo partly specified)	-12.6%
CCOC(=O)N1CCc2c(sc(NC(=O)c3ccc(Cl)s3)c2C(N)=O)C1	85.3% (active)
CC(C)CC(COCc1cccc(Cl)c1)N1CCN(C(=O)c2ccc(C(F)(F)F)cc2)CCC1=O (stereo unspecified)	-7.1%
COc1ccccc1-c1noc(CCCC(=O)N2CCOCC2)n1	-3.7%
Cc1cccc(NC(=O)C2C3CCC4C(CCC32)C4(Cl)Cl)c1 (stereo unspecified)	-38.6%
COc1c(Cl)cc(-c2noc(C)c2C(=O)NCCc2ccc(C)cc2)cc1Cl	-10.2%
Cc1cc(C)c(C(=O)COC(=O)CCNS(=O)(=O)c2c(Cl)cccc2Cl)cc1C	-13.2%
